Key:
Assay in all cases: DAPPL (digital affinity profiling via proximity ligation, sequencing); 10 mM Tris-HCl pH 7.5, 50 mM NaCl, 1 mM DTT, 4% glycerol, room temperature, 30 min; GST-TFs on glutathione beads, 16-mer random dsDNA library, 0.1% formaldehyde crosslink after washing; high values mean tight binding
Details in all cases: protein: recombinant; tags: N-terminal GST; dsDNA, one strand shown
ELF4 = ELF4 (Homo sapiens, UniProt Q99607 1-663)
Procedure, shortened: (§1)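 Binding signal is defined as a hexamer's read frequency for one factor over its frequency for the tag-only sample. To obtain reads, GST-fused human transcription factors were expressed in yeast, captured on glutathione beads, barcoded with DNA and pooled with that sample. Pools met 200 nmole of a 16-mer random double-stranded DNA library in Tris/NaCl/DTT/glycerol buffer for 30 min at room temperature before washing, 0.1% formaldehyde crosslinking, proximity ligation (BsaI/T4 ligase, 1 h, 37 °C), PCR and Illumina NextSeq500 sequencing.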

ETV2 = molecular target: T1, ETV2 (Homo sapiens, UniProt O00321 1-342)
T1 sequence: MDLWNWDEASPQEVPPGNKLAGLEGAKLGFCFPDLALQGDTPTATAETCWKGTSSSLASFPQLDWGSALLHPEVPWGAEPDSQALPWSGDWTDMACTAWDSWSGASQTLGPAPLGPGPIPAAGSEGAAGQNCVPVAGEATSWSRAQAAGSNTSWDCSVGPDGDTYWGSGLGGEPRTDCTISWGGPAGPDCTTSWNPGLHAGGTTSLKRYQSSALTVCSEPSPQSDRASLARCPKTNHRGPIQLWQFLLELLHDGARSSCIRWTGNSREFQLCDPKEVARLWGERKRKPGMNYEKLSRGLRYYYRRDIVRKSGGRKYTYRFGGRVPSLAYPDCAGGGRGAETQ
Procedure, shortened: as §1

ELF3 = molecular target: T2, ELF3 (Homo sapiens, UniProt P78545 1-371)
T2 sequence: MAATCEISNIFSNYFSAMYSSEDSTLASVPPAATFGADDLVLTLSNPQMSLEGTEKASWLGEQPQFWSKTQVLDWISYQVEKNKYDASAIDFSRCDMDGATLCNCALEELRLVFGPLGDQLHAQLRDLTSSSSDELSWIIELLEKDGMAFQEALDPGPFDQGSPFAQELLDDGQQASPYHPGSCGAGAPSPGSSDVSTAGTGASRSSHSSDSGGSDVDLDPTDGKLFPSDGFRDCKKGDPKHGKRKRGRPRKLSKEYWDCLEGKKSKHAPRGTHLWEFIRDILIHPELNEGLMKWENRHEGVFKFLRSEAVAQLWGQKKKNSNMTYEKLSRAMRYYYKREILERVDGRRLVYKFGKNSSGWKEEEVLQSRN
Procedure, shortened: as §1

ETV1 = ETV1 (Homo sapiens, UniProt P50549 1-477)
Procedure, shortened: as §1

ERF = molecular target: T3, ERF (Homo sapiens, UniProt P50548 1-548)
T3 sequence: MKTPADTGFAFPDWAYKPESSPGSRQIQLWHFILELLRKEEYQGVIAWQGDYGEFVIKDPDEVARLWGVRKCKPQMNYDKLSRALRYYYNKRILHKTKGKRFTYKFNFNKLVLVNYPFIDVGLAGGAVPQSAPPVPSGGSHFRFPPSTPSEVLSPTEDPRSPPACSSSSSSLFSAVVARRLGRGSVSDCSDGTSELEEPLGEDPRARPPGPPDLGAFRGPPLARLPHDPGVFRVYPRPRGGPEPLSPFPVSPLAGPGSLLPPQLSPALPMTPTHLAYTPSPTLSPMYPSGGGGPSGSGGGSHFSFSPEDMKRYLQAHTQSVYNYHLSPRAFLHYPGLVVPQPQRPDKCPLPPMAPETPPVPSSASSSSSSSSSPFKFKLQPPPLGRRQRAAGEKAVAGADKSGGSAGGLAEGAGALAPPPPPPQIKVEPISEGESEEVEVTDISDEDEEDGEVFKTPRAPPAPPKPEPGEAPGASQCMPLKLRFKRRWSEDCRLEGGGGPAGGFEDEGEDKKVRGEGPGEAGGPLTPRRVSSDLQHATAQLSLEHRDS
Procedure, shortened: as §1

ETV3L = molecular target: T4, ETV3L (Homo sapiens, UniProt Q6ZN32 1-361)
T4 sequence: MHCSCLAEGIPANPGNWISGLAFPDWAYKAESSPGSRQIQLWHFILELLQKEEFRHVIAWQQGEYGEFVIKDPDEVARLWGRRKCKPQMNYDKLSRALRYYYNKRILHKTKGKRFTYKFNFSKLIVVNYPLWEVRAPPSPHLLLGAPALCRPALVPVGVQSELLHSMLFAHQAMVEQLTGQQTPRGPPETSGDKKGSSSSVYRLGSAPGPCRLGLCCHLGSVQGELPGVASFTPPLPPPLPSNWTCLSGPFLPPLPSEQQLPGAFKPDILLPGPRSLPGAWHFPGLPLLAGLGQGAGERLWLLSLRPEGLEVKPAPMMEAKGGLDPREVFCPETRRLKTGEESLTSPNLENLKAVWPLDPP
Procedure, shortened: as §1

ETS2 = molecular target: T5, ETS2 (Homo sapiens, UniProt P15036 1-469)
T5 sequence: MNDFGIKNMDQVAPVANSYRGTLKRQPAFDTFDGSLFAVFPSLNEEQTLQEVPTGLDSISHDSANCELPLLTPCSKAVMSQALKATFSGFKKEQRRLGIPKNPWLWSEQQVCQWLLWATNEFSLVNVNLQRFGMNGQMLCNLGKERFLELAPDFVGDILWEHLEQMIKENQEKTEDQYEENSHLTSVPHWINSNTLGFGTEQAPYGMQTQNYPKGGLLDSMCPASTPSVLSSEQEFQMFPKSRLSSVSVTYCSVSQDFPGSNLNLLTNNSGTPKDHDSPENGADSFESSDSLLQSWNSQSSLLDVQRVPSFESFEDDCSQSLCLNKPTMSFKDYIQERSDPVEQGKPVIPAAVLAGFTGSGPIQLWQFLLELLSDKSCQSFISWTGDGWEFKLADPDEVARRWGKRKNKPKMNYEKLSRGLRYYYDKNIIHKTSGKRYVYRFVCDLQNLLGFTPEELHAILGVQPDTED
Procedure, shortened: as §1

ETV7 = molecular target: T6, ETV7 (Homo sapiens, UniProt Q9Y603 1-341)
T6 sequence: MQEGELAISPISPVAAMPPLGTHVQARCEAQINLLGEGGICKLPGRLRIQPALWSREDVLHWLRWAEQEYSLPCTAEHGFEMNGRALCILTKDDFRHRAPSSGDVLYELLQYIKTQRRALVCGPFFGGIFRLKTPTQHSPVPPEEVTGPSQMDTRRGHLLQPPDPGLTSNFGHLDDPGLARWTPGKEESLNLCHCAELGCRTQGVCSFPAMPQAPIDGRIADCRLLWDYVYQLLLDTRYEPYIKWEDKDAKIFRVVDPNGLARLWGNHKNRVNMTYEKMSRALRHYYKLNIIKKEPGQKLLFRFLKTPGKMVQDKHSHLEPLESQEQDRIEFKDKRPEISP
Procedure, shortened: as §1

ETV3 = molecular target: T7, ETV3 (Homo sapiens, UniProt P41162-2 1-143)
T7 sequence: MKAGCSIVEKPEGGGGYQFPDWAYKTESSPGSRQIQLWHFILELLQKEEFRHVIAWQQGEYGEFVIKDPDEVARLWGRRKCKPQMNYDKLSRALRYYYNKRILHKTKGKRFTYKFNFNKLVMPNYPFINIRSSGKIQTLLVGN
Procedure, shortened: as §1

ETV6 = ETV6 (Homo sapiens, UniProt P41212 1-452)
Procedure, shortened: as §1

Sequence of ETV6 (P41212 whole entry): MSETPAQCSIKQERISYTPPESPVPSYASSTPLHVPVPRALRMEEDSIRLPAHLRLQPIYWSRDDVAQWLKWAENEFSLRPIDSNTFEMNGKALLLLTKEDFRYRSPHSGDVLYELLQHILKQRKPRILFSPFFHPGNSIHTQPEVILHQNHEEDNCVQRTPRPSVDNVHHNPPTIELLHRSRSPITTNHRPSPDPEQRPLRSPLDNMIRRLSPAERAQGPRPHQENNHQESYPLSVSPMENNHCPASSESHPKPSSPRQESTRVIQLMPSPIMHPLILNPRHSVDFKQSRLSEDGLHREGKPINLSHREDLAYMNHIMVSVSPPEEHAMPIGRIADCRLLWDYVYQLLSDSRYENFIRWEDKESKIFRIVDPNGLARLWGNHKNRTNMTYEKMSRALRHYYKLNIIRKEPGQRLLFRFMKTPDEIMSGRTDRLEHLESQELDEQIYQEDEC
Sequence of ELF4 (Q99607 whole entry, the tested form may be a part): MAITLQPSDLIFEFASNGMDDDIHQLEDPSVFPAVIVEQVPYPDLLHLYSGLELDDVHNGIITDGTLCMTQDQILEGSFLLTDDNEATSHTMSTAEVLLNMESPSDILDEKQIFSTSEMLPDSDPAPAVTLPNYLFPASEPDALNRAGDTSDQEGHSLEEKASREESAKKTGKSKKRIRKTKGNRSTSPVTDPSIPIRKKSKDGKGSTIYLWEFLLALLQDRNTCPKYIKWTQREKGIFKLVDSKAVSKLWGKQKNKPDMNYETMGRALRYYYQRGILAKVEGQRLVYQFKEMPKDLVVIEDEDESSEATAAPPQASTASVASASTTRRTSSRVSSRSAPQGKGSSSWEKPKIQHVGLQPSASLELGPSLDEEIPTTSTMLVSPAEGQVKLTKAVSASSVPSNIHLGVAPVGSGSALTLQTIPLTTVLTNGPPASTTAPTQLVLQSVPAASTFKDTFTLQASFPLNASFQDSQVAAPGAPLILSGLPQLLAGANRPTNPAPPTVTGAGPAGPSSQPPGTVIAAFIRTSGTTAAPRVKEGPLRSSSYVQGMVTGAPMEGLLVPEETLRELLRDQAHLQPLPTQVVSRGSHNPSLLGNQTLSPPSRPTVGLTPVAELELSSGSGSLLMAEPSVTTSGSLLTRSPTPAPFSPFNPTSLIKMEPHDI
Sequence of ETV1 (P50549 whole entry): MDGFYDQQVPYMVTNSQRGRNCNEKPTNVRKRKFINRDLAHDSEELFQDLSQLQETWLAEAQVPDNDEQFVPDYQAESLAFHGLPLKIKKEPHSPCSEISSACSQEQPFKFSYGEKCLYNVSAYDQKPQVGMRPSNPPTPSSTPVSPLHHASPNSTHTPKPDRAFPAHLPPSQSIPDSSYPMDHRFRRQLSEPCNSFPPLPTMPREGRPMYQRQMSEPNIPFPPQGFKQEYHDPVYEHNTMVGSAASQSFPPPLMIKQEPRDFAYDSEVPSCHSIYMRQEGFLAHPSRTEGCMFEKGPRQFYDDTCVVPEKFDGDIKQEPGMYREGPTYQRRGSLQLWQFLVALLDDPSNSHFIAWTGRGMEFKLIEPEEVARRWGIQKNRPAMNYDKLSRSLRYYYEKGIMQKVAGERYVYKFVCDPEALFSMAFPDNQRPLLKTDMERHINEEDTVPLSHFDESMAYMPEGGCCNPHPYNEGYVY

**Q.** Which results are given for CACATG?
**A.** binding signal (ELF4): 1.09 fold enrichment (6-mer frequency, TF over GST control); binding signal (ETV2): 1.12 fold enrichment (6-mer frequency, TF over GST control); binding signal (ELF3): 1.04 fold enrichment (6-mer frequency, TF over GST control); binding signal (ETV1): 1.1 fold enrichment (6-mer frequency, TF over GST control); binding signal (ERF): 1.12 fold enrichment (6-mer frequency, TF over GST control); binding signal (ETV3L): 1.03 fold enrichment (6-mer frequency, TF over GST control); binding signal (ETS2): 1.11 fold enrichment (6-mer frequency, TF over GST control); binding signal (ETV7): 1.03 fold enrichment (6-mer frequency, TF over GST control); binding signal (ETV3): 1.07 fold enrichment (6-mer frequency, TF over GST control); binding signal (ETV6): 1.06 fold enrichment (6-mer frequency, TF over GST control)

From publication PMC7862700, “An all-to-all approach to the identification of sequence-specific readers for epigenetic DNA modifications on cytosine”
